Active and inactive are the calls of the source.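 How the source made its calls, unless noted: active means fluorescence slope higher than the sample average by over 3 SD (cut at about -0.22 in these data, passing the limit was not always enough); inactive means the rest.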
tested on: not listed separately; experiment: inhibitors of E-selectin induction by TNFa, primary screen, imaging, HUVEC, immunofluorescence, MLSMR starter and 10KST1 sets (AID 487;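 active means visually confirmed hit in the image check and inhibition above 20%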;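 on inhibition: signal is fraction of cell area covered by stained E-selectin grains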;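 on nuclei count: 100% = median nuclei count of all wells on the same plate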); conditions: HUVEC TNFalpha-induced E-selectin immunofluorescence imaging, at 2 µM; inhibition: stronger effect = higher value; nuclei count: measured here: cell number, toxicity

Row | SMILES | nuclei count | inhibition
1 | CCOCCCNC(=O)C(c1ccc(C)cc1)N(Cc1ccc2c(c1)OCO2)C(=O)c1cnccn1 (stereo not given) | 107% | -40.9% (inactive)
2 | CCc1cccc2c(=O)c(C(=O)N3CCCCCC3)c[nH]c12 | 94.3% | -31% (inactive)
3 | Cn1c(NC(=O)c2ccccc2NC(=O)C(C)(C)C)nc2ccccc21 | 126% | -10.7% (inactive)
4 | Cc1cccc(NC(=O)COc2ccc(Br)cc2)n1 | 124% | 26.7% (inactive)
5 | Cc1ccc(-c2ccc(=O)n(CC(=O)NCCCN3CCCCC3C)n2)cc1 (stereo not given) | 96% | 14.8% (inactive)
6 | Cc1oc(-c2ccccc2F)nc1CS(=O)(=O)CC(=O)NCCCN1CCc2ccccc2C1 | 108% | 27.9% (inactive)
7 | O=C(c1ccc(S(=O)(=O)N2CCOCC2)cc1)N(c1ccc(F)cc1)C1C=CS(=O)(=O)C1 (stereo not given) | 107% | -74.8% (inactive)
8 | CCC1CCCCN1C(=O)Cn1c(C(=O)OC)cc2sc(Cl)cc21 (stereo not given) | 94.4% | 7.9% (inactive)
9 | CC(=O)Nc1ccc(N=Cc2nc(-c3ccc(C)cc3)oc2O)cc1 | 132% | -287% (inactive)
10 | COc1ccc(S(=O)(=O)Nc2ccc(F)c(Cl)c2)cc1OC | 63% | 57.8% (inactive)
11 | CCCCN(CC)CCCNC(=O)c1cc2c(=O)n(C)c3ccccc3c2n1C | 107% | -52.5% (inactive)
12 | CC1(C)NC(=O)N(CN2C(=O)NC(C)(C)C2=O)C1=O | 110% | 28.8% (inactive)
13 | CCOC(=O)c1cnn(-c2sc(C(=O)OCC)c(C)c2C(=O)OCC)c1N | 115% | -5.8% (inactive)
14 | O=C(CCN1C(=O)C2C3C=CC(C3)C2C1=O)NC1CCCc2ccccc21 (stereo not given) | 104% | -138% (inactive)
15 | COc1ccc(NC(=O)C(C)NS(=O)(=O)c2ccccc2)cc1Cl (stereo not given) | 65% | -51.4% (inactive)
16 | CCOc1cc(C2C3=C(CCCC3=O)N(C)C3=C2C(=O)CCC3)cc(Cl)c1O | 112% | -17.1% (inactive)
17 | CN(C)c1cccc2c(S(=O)(=O)Nc3ccccn3)cccc12 | 86.9% | 22.1% (inactive)
18 | Cc1ccccc1-n1c(=O)cc(NCc2ccc3c(c2)OCO3)[nH]c1=O | 95.2% | -155% (inactive)
19 | COc1ccc(-c2nc3cc(NC(=O)Cc4ccc(OC)c(OC)c4)ccc3o2)cc1 | 114% | -13.5% (inactive)
20 | O=C(COc1ccccc1)NCC(c1cccs1)N1CCOCC1 (stereo not given) | 112% | -82.3% (inactive)

Row | SMILES | nuclei count | inhibition
21 | COc1ccc(OCCN2C(=O)NC(C)(c3ccc(C)cc3)C2=O)cc1 (stereo not given) | 138% | -84.6% (inactive)
22 | CCOC(=O)c1ccc(Oc2nc(SC)nc(N(C)C)n2)cc1 | 133% | -308% (inactive)
23 | CCC(C)NC(=O)C1(C)CCC(=O)N1CCc1ccc(OC)c(OC)c1 (stereo not given) | 103% | 0.6% (inactive)
24 | O=C(CN1CCN(c2ncccn2)CC1)Nc1ccccc1-n1cccc1 | 93.4% | 25.5% (inactive)
25 | O=C1CCCN1Cc1ncnn1-c1ccccc1 | 131% | -85.8% (inactive)
26 | CN(C)c1ccnc(NCc2ccccc2)c1C#N | 112% | -62% (inactive)
27 | CCCc1cc(C(=O)Nc2ccc(C(C)=O)cc2)no1 | 110% | -58.4% (inactive)
28 | O=C(CN(CCc1ccccc1)C(=O)CNS(=O)(=O)c1ccccc1)NCC1CCCO1 (stereo not given) | 109% | -46.7% (inactive)
29 | Cc1ccc(SCC(=O)NCCN2C(=O)CSC2=O)c(C)c1 | 115% | -98.3% (inactive)
30 | COc1cc(C)c(N)cc1C(C)C | 110% | -41.7% (inactive)
31 | O=C(CSc1ncnc2c1cnn2Cc1ccccc1)Nc1ccc2c(c1)OCCO2 | 94.2% | 11.1% (inactive)
32 | O=C(Cn1ncc2c(=O)oc3ccccc3c21)NCC1CCCO1 (stereo not given) | 125% | -40.1% (inactive)
33 | COc1ccccc1Oc1ccc(S(=O)(=O)N2CCOCC2)cc1S(=O)(=O)N1CCOCC1 | 132% | -142% (inactive)
34 | CCOC(=O)N1CCN(C(=O)c2ccc3c(SCC(=O)O)c4c(nc3c2)CCCC4)CC1 | 137% | -74.3% (inactive)
35 | CCc1nc(NCCCN2CCOCC2)c2oc3ccccc3c2n1 | 103% | -55.2% (inactive)
36 | COc1ccc(OC)c(-c2nc3c(C)n[nH]c(=O)c3[nH]2)c1 | 118% | 9.1% (inactive)
37 | O=C(Nc1cccc(-c2nnc(-c3ccccc3)o2)c1)C1CCCCC1 | 116% | -21.3% (inactive)
38 | Cc1ccc(S(=O)(=O)Nc2cc(C(=O)O)ccc2N2CCCCC2)cc1 | 114% | -107% (inactive)
39 | Cc1cc2n(n1)C(c1ccccc1)Nc1ccccc1-2 (stereo not given) | 119% | -13.2% (inactive)
40 | Cc1ccc(C)c(C(=O)CC2(O)C(=O)N(C)c3ccccc32)c1 (stereo not given) | 122% | -7% (inactive)

target: Voltage-gated potassium channel subunit beta-2 (Rattus norvegicus) (UniProt P62483); experiment: KvBeta enzyme negative modulators, primary screen, biochemical, NADPH fluorescence (AID 622); conditions: recombinant KvBeta, 4-cyanobenzaldehyde reduction, at 10 µM, stronger effect = higher value;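 further: slope of raw intensity against log time taken from 70 to 1610 s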
Sequence (P62483 whole entry, looked up): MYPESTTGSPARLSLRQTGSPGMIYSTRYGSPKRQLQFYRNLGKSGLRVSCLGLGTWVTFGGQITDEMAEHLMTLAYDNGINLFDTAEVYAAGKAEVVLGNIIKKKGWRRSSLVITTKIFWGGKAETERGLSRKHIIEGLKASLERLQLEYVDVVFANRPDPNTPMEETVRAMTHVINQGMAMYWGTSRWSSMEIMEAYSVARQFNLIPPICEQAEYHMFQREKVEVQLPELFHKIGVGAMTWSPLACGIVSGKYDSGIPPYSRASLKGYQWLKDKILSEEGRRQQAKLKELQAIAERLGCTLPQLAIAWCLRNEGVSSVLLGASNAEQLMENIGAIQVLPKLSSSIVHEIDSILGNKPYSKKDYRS

Row | SMILES | fluorescence slope
41 | CCOCCCNC(=O)C(c1ccc(C)cc1)N(Cc1ccc2c(c1)OCO2)C(=O)c1cnccn1 (stereo not given) | -0.471 (inactive)
42 | CCc1cccc2c(=O)c(C(=O)N3CCCCCC3)c[nH]c12 | -0.513 (inactive)
43 | Cn1c(NC(=O)c2ccccc2NC(=O)C(C)(C)C)nc2ccccc21 | -0.163 (active)
44 | Cc1cccc(NC(=O)COc2ccc(Br)cc2)n1 | -0.437 (inactive)
45 | Cc1ccc(-c2ccc(=O)n(CC(=O)NCCCN3CCCCC3C)n2)cc1 (stereo not given) | -0.497 (inactive)
46 | Cc1oc(-c2ccccc2F)nc1CS(=O)(=O)CC(=O)NCCCN1CCc2ccccc2C1 | -0.508 (inactive)
47 | O=C(c1ccc(S(=O)(=O)N2CCOCC2)cc1)N(c1ccc(F)cc1)C1C=CS(=O)(=O)C1 (stereo not given) | -0.288 (inactive)
48 | CCC1CCCCN1C(=O)Cn1c(C(=O)OC)cc2sc(Cl)cc21 (stereo not given) | -0.388 (inactive)
49 | CC(=O)Nc1ccc(N=Cc2nc(-c3ccc(C)cc3)oc2O)cc1 | -0.281 (inactive)
50 | COc1ccc(S(=O)(=O)Nc2ccc(F)c(Cl)c2)cc1OC | -0.431 (inactive)
51 | CCCCN(CC)CCCNC(=O)c1cc2c(=O)n(C)c3ccccc3c2n1C | -0.611 (inactive)
52 | CC1(C)NC(=O)N(CN2C(=O)NC(C)(C)C2=O)C1=O | -0.415 (inactive)
53 | CCOC(=O)c1cnn(-c2sc(C(=O)OCC)c(C)c2C(=O)OCC)c1N | -0.517 (inactive)
54 | O=C(CCN1C(=O)C2C3C=CC(C3)C2C1=O)NC1CCCc2ccccc21 (stereo not given) | -0.441 (inactive)
55 | COc1ccc(NC(=O)C(C)NS(=O)(=O)c2ccccc2)cc1Cl (stereo not given) | -0.369 (inactive)
56 | CCOc1cc(C2C3=C(CCCC3=O)N(C)C3=C2C(=O)CCC3)cc(Cl)c1O | -0.43 (inactive)
57 | CN(C)c1cccc2c(S(=O)(=O)Nc3ccccn3)cccc12 | -0.318 (inactive)
58 | Cc1ccccc1-n1c(=O)cc(NCc2ccc3c(c2)OCO3)[nH]c1=O | -0.614 (inactive)
59 | COc1ccc(-c2nc3cc(NC(=O)Cc4ccc(OC)c(OC)c4)ccc3o2)cc1 | -0.468 (inactive)
60 | O=C(COc1ccccc1)NCC(c1cccs1)N1CCOCC1 (stereo not given) | -0.453 (inactive)

Row | SMILES | fluorescence slope
61 | COc1ccc(OCCN2C(=O)NC(C)(c3ccc(C)cc3)C2=O)cc1 (stereo not given) | -0.496 (inactive)
62 | CCOC(=O)c1ccc(Oc2nc(SC)nc(N(C)C)n2)cc1 | -0.34 (inactive)
63 | CCC(C)NC(=O)C1(C)CCC(=O)N1CCc1ccc(OC)c(OC)c1 (stereo not given) | -0.606 (inactive)
64 | O=C(CN1CCN(c2ncccn2)CC1)Nc1ccccc1-n1cccc1 | -0.621 (inactive)
65 | O=C1CCCN1Cc1ncnn1-c1ccccc1 | -0.349 (inactive)
66 | CN(C)c1ccnc(NCc2ccccc2)c1C#N | -0.411 (inactive)
67 | CCCc1cc(C(=O)Nc2ccc(C(C)=O)cc2)no1 | -0.559 (inactive)
68 | O=C(CN(CCc1ccccc1)C(=O)CNS(=O)(=O)c1ccccc1)NCC1CCCO1 (stereo not given) | -0.481 (inactive)
69 | Cc1ccc(SCC(=O)NCCN2C(=O)CSC2=O)c(C)c1 | -0.422 (inactive)
70 | COc1cc(C)c(N)cc1C(C)C | -0.589 (inactive)
71 | O=C(CSc1ncnc2c1cnn2Cc1ccccc1)Nc1ccc2c(c1)OCCO2 | -0.36 (inactive)
72 | O=C(Cn1ncc2c(=O)oc3ccccc3c21)NCC1CCCO1 (stereo not given) | -0.61 (inactive)
73 | COc1ccccc1Oc1ccc(S(=O)(=O)N2CCOCC2)cc1S(=O)(=O)N1CCOCC1 | -0.377 (inactive)
74 | CCOC(=O)N1CCN(C(=O)c2ccc3c(SCC(=O)O)c4c(nc3c2)CCCC4)CC1 | -0.542 (inactive)
75 | CCc1nc(NCCCN2CCOCC2)c2oc3ccccc3c2n1 | -0.465 (inactive)
76 | COc1ccc(OC)c(-c2nc3c(C)n[nH]c(=O)c3[nH]2)c1 | -0.423 (inactive)
77 | O=C(Nc1cccc(-c2nnc(-c3ccccc3)o2)c1)C1CCCCC1 | -0.589 (inactive)
78 | Cc1ccc(S(=O)(=O)Nc2cc(C(=O)O)ccc2N2CCCCC2)cc1 | -0.42 (inactive)
79 | Cc1cc2n(n1)C(c1ccccc1)Nc1ccccc1-2 (stereo not given) | -0.512 (inactive)
80 | Cc1ccc(C)c(C(=O)CC2(O)C(=O)N(C)c3ccccc32)c1 (stereo not given) | -0.45 (inactive)
